# Experimental data: PubChem BioAssay (Tox21)
# Results filed as inconclusive are left out. Entries that show only a call come without a potency. Calls of active or inactive are those of the source. Unless noted, calls come from the whole dose curve; as a rule, active = well fitted curve in the direction sought with a large enough effect in the repeat runs; inconclusive = weak or mixed curves; inactive = no such curve, though single readings can be large; an effect the other way counts as inactive or inconclusive.
# Columns and labels:
# [1] = qHTS assay to identify small molecule antagonists of the estrogen related receptor (ERR) signaling pathway (AID 1224819; note: nearly all actives have a fitted effect of over 50% in size; note: potency is the fitted concentration of half-maximal effect)
# Summary of the method: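 Compounds dissolved in DMSO were pin-transferred onto ERR cells that had been plated 6 h earlier, and cells were then incubated 18 h at 37 C; signal was luciferase luminescence via One-Glo.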
# [2] = tested on: estrogen-related receptor alpha (ERRalpha) with PGC-1alpha coactivator, human; assay: qHTS assay to identify small molecule antagonists of the estrogen related receptor signaling pathway with the pleiotropic PPARgamma coactivator (PGC) (AID 1224821; calls by dose curve; note: nearly all actives have a fitted effect of over 50% in size; note: potency is the fitted concentration of half-maximal effect)
# Summary of the method: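 PGC/ERR reporter cells; 6 h pre-incubation 37 C/5% CO2; pin-tool compound in DMSO, 18 h 37 C; One-Glo added, 30 min RT; luminescence read. qHTS antagonist mode.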
# [3] = qHTS assay to identify small molecule antagonists of the estrogen related receptor signaling pathway with the pleiotropic PPARgamma coactivator (PGC) cell viability counter screen (AID 1224822; note: potency is the fitted concentration of half-maximal effect)
# Summary of the method: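 Counter screen for cell viability: PGC/ERR cells, 6 h pre-incubation after plating, 17.5 h compound exposure at 37 C, fluorescence from CellTiter-Fluor after 30 min.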
# [4] = qHTS assay to identify small molecule agonists of the estrogen related receptor signaling pathway with the pleiotropic PPARgamma coactivator (PGC) (AID 1224823); note: potency is the fitted concentration of half-maximal effect
# Summary of the method: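 Luminescence readout (One-Glo, 30 min RT) from PGC/ERR cell line treated 18 h at 37 C with pin-tool-delivered DMSO compound solutions; cells plated 6 h before dosing. Quantitative HTS format.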
# [5] = qHTS assay to identify small molecule agonists of the estrogen related receptor (ERR) signaling pathway (AID 1224820)
# Summary of the method: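 Luminescence readout (One-Glo, 30 min RT) from NTP-supplied ERR cell line exposed to compounds for 18 h at 37 C. Cells seeded 2,000 per well and pre-incubated 6 h before pin-tool compound transfer.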
# [6] = biological target: Luciferin 4-monooxygenase (Photinus pyralis) (UniProt P08659); assay: qHTS assay to identify small molecule inhibitors of firefly luciferase (AID 1224835); note: series mostly up to about 120 µM; nearly all actives have a fitted effect of over 25% in size
# Summary of the method: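 Inhibition of purified Photinus luciferase is measured by luminescence. Substrate levels (D-luciferin, ATP) sit at their KM values. Each compound is tested in a concentration series.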
# [7] = qHTS assay to identify small molecule agonists of the constitutive androstane receptor (CAR) signaling pathway - cell viability counter screen (AID 1224836); note: series mostly up to about 92 µM; nearly all actives have a fitted effect of over 45% in size
# Summary of the method: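 Cells were seeded and incubated 4 hrs. Compounds were added across 15 concentrations together with PK11195 at 0.75 uM final. Plates were incubated 23 hrs at 37 C. CellTiter-Fluor was added and fluorescence measured.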
# [8] = qHTS assay to identify small molecule antagonists of the constitutive androstane receptor (CAR) signaling pathway - cell viability counter screen (AID 1224837); note: series mostly up to about 92 µM; nearly all actives have a fitted effect of over 45% in size
# Summary of the method: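 To flag cytotoxic false antagonists, HepG2 hCAR/CYP2B6-2.2kb cells were treated 23 hr with 15-concentration compound series and 50 nM CITCO at 37 C/5% CO2; CellTiter-Fluor fluorescence was the measured end point.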
# [9] = biological target: Nuclear receptor subfamily 1 group I member 3 (Homo sapiens) (UniProt Q14994); assay: qHTS assay to identify small molecule antagonists of the constitutive androstane receptor (CAR) signaling pathway (AID 1224838);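 note: HepG2 cells stably expressing hCAR with CYP2B6 luciferase reporter stimulated by CITCO; nearly all actives have a fitted effect of over 40% in size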
# Summary of the method: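 Human hepatoma HepG2 cells expressing hCAR and a CYP2B6 promoter (2.2 kb) luciferase construct; compound titration (15 points) with 50 nM CITCO final, 24 h at 37 C/5% CO2; luminescence via ONE-Glo after 30 min at room temperature.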
# [10] = biological target: Nuclear receptor subfamily 1 group I member 3 (Homo sapiens) (UniProt Q14994); assay: qHTS assay to identify small molecule agonists of the constitutive androstane receptor (CAR) signaling pathway (AID 1224839); note: nearly all actives have a fitted effect of over 15% in size; note: potency is the fitted concentration of half-maximal effect;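 for activation: HepG2 cells stably carrying human CAR and a CYP2B6 luciferase reporter; series mostly up to about 92 µM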
# Summary of the method: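 Cells were plated and incubated 4 hrs, then dosed with compounds at 15 concentrations. PK11195 was added to 0.75 uM final. After 24 hrs at 37 C, luciferase luminescence was measured.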
# [11] = qHTS assay to identify small molecule antagonists of the estrogen related receptor signaling pathway with the pleiotropic PPARgamma coactivator (PGC) from Tox21 10K library - cell viability counter screen (AID 1224840; active = well fitted cell-killing curve with a large enough effect in the repeat runs, not every such curve was filed as active; note: nearly all actives have a fitted effect of over 40% in size; note: potency is the fitted concentration of half-maximal effect)
# Summary of the method: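 Seeded PGC/ERR cells (2,000/well, 6 h, 37 C/5% CO2) get compound by pin tool; 17.5 h incubation at 37 C; CellTiter-Fluor added, 30 min, fluorescence measured.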
# [12] = qHTS assay to identify small molecule antagonists of the estrogen related receptor signaling pathway with the pleiotropic PPARgamma coactivator (PGC) from Tox21 10K library (AID 1224841; call rule not given here; note: potency is the fitted concentration of half-maximal effect; actives are mostly falling curves and most rising ones were filed inactive; nearly all actives have a fitted effect of over 50% in size)
# Summary of the method: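 Test chemicals dissolved in DMSO were applied to pre-incubated (6 h) PGC/ERR cells at 2,000 cells/well for an 18 h, 37 C treatment; reporter luminescence was then read using One-Glo.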
# [13] = qHTS assay to identify small molecule agonists of the estrogen related receptor signaling pathway with the pleiotropic PPARgamma coactivator (PGC) from Tox21 10K library (AID 1224842); note: nearly all actives have a fitted effect of over 15% in size
# Summary of the method: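 Luminescence from One-Glo (30 min, room temperature) measured after PGC/ERR cells had 18 h at 37 C with pinned compound (23 nL in DMSO). Cells had been seeded at 2,000 per well and pre-incubated 6 h.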
# [14] = biological target: Thyrotropin receptor (Homo sapiens) (UniProt P16473); assay: qHTS assay to identify small molecule agonists of the thyroid stimulating hormone receptor (TSHR) signaling pathway (AID 1224843; calls by dose curve; note: nearly all actives have a fitted effect of over 45% in size)
# Summary of the method: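 A cell-based cAMP HTRF format was run in TSHR-transfected HEK293 cells, 800 per well. Treatment: 30 min, room temperature. Detection: 1 h with labelled cAMP and anti-cAMP cryptate. Concentration-response over 15 points, three replicates.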
# [15] = qHTS assay to identify small molecule agonists of the hypoxia (HIF-1) signaling pathway - cell viability counter screen (AID 1224844; calls by dose curve; note: nearly all actives have a fitted effect of over 50% in size; note: potency is the fitted concentration of half-maximal effect)
# Summary of the method: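 HRE-bla ME-180; 0.5% dFBS; cpd 17 h, 37C, 5% CO2; CellTiter-Glo lum., 30 min RT, post-FRET read, same wells.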
# [16] = qHTS assay to identify small molecule agonists of H2AX (AID 1224845; active = well fitted activation curve with a large enough effect in the signal ratio in the repeat runs, not every such curve was filed as active; the % refers to the signal ratio)
# Summary of the method: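 Phospho-H2AX Ser139 measured by HTRF (ex 320 nm; em 665 and 620 nm) after 24 hr antibody incubation. Compounds, 15 concentrations, 0.76% DMSO, were applied to CHO-K1 cells for 3hr at 37C before lysis.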
# [17] = qHTS assay to identify small molecule antagonists of the estrogen related receptor (ERR) signaling pathway from Tox21 library - cell viability counter screen (AID 1224834); note: nearly all actives have a fitted effect of over 30% in size
# Summary of the method: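 Seeded ERR cells were rested 6 h at 37 C/5% CO2 before compounds, positive and negative controls or DMSO were added. Incubation continued for 17.5 h, and viability was then quantified by CellTiter-Fluor fluorescence.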
# Nuclear receptor subfamily 1 group I member 3 (Homo sapiens), sequence (Q14994 whole entry, looked up): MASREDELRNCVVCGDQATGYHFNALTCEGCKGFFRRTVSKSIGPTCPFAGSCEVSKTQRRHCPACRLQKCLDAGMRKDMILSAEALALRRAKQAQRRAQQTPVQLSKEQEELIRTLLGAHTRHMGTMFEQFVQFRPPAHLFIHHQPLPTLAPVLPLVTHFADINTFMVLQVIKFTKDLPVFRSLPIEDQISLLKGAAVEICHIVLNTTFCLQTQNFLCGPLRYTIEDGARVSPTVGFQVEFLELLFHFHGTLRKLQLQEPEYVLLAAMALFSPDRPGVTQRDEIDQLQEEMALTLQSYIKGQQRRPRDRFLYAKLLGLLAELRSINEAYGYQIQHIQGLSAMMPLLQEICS
# Thyrotropin receptor (Homo sapiens), sequence (P16473 whole entry, looked up): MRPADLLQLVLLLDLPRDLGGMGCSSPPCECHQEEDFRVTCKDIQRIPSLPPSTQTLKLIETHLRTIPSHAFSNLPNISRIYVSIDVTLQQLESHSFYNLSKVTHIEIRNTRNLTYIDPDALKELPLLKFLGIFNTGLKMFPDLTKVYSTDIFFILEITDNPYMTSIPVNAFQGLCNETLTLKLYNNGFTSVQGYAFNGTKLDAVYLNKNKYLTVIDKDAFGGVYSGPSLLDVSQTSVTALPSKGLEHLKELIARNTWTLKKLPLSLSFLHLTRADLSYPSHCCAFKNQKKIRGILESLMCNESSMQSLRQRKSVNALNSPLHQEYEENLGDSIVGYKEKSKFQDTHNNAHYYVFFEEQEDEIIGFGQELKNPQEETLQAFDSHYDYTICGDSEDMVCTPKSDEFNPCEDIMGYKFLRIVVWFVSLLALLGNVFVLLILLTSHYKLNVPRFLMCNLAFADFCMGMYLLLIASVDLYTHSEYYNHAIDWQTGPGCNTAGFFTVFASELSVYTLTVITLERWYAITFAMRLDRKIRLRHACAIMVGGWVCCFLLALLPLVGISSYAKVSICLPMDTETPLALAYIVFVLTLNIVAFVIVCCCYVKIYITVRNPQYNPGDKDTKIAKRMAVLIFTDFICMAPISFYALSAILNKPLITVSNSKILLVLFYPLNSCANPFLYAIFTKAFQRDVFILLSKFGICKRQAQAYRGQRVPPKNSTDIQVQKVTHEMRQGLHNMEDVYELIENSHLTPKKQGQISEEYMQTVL
# Luciferin 4-monooxygenase (Photinus pyralis), sequence (P08659 whole entry, looked up): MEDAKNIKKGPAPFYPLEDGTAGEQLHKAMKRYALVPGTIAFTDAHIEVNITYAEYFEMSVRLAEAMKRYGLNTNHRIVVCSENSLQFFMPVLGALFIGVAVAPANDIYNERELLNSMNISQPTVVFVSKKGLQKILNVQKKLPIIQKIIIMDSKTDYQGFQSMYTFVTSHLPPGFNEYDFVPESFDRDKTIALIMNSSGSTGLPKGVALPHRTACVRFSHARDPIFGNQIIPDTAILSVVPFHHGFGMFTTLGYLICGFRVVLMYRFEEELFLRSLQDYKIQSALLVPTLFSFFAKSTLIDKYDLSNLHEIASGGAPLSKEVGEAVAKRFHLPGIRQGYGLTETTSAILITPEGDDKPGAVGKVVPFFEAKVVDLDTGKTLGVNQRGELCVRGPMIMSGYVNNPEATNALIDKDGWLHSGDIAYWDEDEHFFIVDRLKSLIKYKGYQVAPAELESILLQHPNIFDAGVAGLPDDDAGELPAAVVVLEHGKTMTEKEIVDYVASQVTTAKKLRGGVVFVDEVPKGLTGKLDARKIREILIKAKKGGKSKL
compound,measurement,setting,value
OCC1O[C@H]([S-])C(O)[C@@H](O)[C@@H]1O.[Au+] (some centres undefined),Potency,[1],22 µM (active)
same,Potency,[2],5.11 µM (active)
same,Potency,[3],9.08 µM (active)
same,Potency,[4],inactive
O=[N+]([O-])c1ccc2c(c1)S(=O)(=O)C=C2,Potency,[5],inactive
same,Potency,[3],11.4 µM (active)
N[C@H](CCCP(=O)(O)O)C(=O)O,Potency,[1],inactive
same,Potency,[3],inactive
same,Potency,[4],inactive
CC[C@@H]1Cc2cc(O)ccc2C2=C1c1ccc(O)cc1C[C@H]2CC,Potency,[5],inactive
same,Potency,[2],15 µM (active)
same,Potency,[4],inactive
CC(C)C[C@H](NC(=O)[C@@H](O)[C@H](N)Cc1ccccc1)C(=O)O,Potency,[5],inactive
same,Potency,[2],6.94 µM (active)
same,Potency,[3],inactive
same,Potency,[4],inactive
Oc1ccc(/C=C/c2ccc(/C=C/c3ccc(O)cc3)c(Br)c2)cc1,Potency,[5],inactive
same,Potency,[2],inactive
same,Potency,[4],inactive
Cc1cc(Cl)ccc1OCCCC(=O)NO,Potency,[5],inactive
same,Potency,[2],inactive
CN1CCN(CCCN2c3ccccc3Sc3ccc(C(F)(F)F)cc32)CC1,Potency,[5],inactive
same,Potency,[2],inactive
same,Potency,[6],inactive
same,Potency,[7],inactive
same,Potency,[8],inactive
same,Potency,[9],inactive
same,Potency,[10],inactive
same,Potency,[11],29.8 µM (active)
same,Potency,[12],29.8 µM (active)
same,Potency,[13],inactive
same,Potency,[14],inactive
same,Potency,[15],16.9 µM (active)
same,Potency,[16],inactive
Nc1nc(Cl)nc2c1ncn2[C@@H]1O[C@H](COP(=O)(O)OP(=O)(O)OP(=O)(O)O)C(O)[C@H]1O (some centres undefined),Potency,[5],inactive
same,Potency,[2],inactive
same,Potency,[3],inactive
same,Potency,[4],1.33 µM (active)
Nc1ccc2c3c(cccc13)C(=O)NC2=O,Potency,[5],inactive
same,Potency,[2],inactive
same,Potency,[4],inactive
CCOC(=O)N1CCN(/[N+]([O-])=N/Oc2ccc([N+](=O)[O-])cc2[N+](=O)[O-])CC1,Potency,[5],inactive
same,Potency,[3],13.9 µM (active)
same,Potency,[4],inactive
C=CCN1CCc2c(cc(O)c(O)c2Cl)C(c2ccccc2)C1 (centres undefined),Potency,[5],inactive
same,Potency,[2],inactive
same,Potency,[4],inactive
O=c1oc(Cl)c(Cl)c2ccccc12,Potency,[5],inactive
same,Potency,[4],inactive
Cc1ccc2sc3cccc(C)c3c2c1,Potency,[17],inactive
same,Potency,[6],inactive
same,Potency,[7],inactive
same,Potency,[8],inactive
same,Potency,[9],inactive
same,Potency,[10],27.3 µM (active)
same,Potency,[11],inactive
same,Potency,[14],inactive
same,Potency,[15],inactive
same,Potency,[16],inactive
O=C(CCCCCN1CCN(c2ccccc2-c2ccccc2)CC1)NC1CCCc2ccccc21 (centres undefined),Potency,[5],inactive
same,Potency,[4],inactive
NS(=O)(=O)C#Cc1ccccc1,Potency,[5],inactive
same,Potency,[4],inactive
CN(C)CCC(c1ccc(Br)cc1)c1ccccn1 (centres undefined),Potency,[3],inactive
